# Reference: PubChem BioAssay
# For some of these results: Measured potencies and affinities stand elsewhere. The source made the active and inactive calls.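 Rule for the calls, unless noted: active = calcium signal ratio cut to more than 3 SD under the fully stimulated control mean yet still positive, in both repeats and the primary screen; inactive = the rest.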
# Experiments:
# [1] = system: TRPC4 beta (transient receptor potential cation channel C4), mouse; assay: activators of mouse TRPC4 channel, confirmation, cell-based, Fluo4 calcium, HEK293 TRPC4beta/mu-opioid, duplicates, 10 µM (AID 2426;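 active = fluorescence ratio normalized to control raised more than 50% in primary screen plus both repeat runs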); conditions: Fluo4 calcium fluorescence, at 10 µM; hits give high values
# [2] = system: transient receptor potential cation channel C4 beta (TRPC4), mouse; assay: activators of mouse TRPC4 channel, confirmation, cell-based, second round, Fluo4, HEK293 TRPC4beta/mu-opioid, 1 µM (AID 2461;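 active = primary screen active and over 50% activation in each of two duplicate runs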); conditions: Fluo4 calcium fluorescence, at 1 µM; hits give high values
# [3] = system: TRPC4 (transient receptor potential cation channel C4 beta), mouse; assay: positive allosteric modulators of mouse TRPC4, confirmation, cell-based, second round, Fluo-4, HEK293 TRPC4beta/mu-opioid, 1 µM (AID 2554;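 active = primary screen hit whose fluorescence ratio, in both repeats, exceeds the weak agonist control mean by 3 SD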); conditions: DAMGO EC20, Fluo-4 calcium flux, at 1 µM; hits give high values
# [4] = system: TRPC4 beta (transient receptor potential cation channel C4), mouse; assay: positive allosteric modulators of mouse TRPC4, confirmation, cell-based, Fluo-4, HEK293 TRPC4beta/mu-opioid (AID 2555;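 active = primary screen hit whose calcium fluorescence ratio, in both repeats, exceeds the weak agonist control mean by 3 SD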); conditions: DAMGO EC20, Fluo-4 calcium flux, at 10 µM; hits give high values
# [5] = target: Short transient receptor potential channel 4 (Mus musculus) (UniProt Q9QUQ5); assay: inhibitors of mouse TRPC4 channel, confirmation, cell-based, Fluo4, HEK293 TRPC4beta/mu-opioid (AID 2636;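 active = calcium signal cut by more than 3 SD below the full-agonist control yet still positive, in both repeats and the earlier primary screen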); conditions: DAMGO, Fluo4 calcium flux, at 10 µM; hits give high values
# Chain of Short transient receptor potential channel 4 (Mus musculus) (Q9QUQ5 whole entry, looked up): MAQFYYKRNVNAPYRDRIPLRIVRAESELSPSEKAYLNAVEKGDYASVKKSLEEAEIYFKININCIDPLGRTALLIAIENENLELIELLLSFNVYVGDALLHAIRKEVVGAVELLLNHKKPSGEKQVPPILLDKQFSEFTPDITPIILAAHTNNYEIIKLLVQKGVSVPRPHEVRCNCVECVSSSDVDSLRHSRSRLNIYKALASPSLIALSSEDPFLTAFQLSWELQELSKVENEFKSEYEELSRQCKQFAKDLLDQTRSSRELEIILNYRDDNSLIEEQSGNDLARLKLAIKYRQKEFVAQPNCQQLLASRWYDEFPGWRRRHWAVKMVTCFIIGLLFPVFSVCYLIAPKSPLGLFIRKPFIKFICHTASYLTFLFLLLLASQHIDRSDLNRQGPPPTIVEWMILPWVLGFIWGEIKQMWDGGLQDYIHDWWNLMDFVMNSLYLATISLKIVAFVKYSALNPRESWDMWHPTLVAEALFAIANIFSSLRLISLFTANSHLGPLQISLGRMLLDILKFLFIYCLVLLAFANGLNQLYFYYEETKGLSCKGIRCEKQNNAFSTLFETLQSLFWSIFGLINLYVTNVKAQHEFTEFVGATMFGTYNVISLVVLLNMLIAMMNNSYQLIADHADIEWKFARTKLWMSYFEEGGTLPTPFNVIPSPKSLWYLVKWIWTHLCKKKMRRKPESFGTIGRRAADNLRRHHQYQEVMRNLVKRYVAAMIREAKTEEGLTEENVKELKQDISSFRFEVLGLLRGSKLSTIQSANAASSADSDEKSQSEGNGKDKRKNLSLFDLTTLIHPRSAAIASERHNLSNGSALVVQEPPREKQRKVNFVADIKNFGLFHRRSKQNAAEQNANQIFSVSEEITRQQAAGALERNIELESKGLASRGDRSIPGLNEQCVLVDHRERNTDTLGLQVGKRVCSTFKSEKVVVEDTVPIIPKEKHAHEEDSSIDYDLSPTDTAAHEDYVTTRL
# [6] = target: Short transient receptor potential channel 4 (Mus musculus) (UniProt Q9QUQ5); assay: inhibitors of mouse TRPC4 channel, confirmation, cell-based, second round, Fluo4, HEK293 TRPC4beta/mu-opioid, 1 µM (AID 2637); conditions: Fluo4 calcium flux, DAMGO, at 1 µM; hits give high values;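 for inhibition: percent of integrated ratio relative to wells lacking test compound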
# [7] = target: Short transient receptor potential channel 4 (Mus musculus) (UniProt Q9QUQ5); assay: mouse TRPC4 channel activators, dose response, cell-based, HEK293 TRPC4/mu-opioid, Fluo-4 calcium (AID 434937;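 active = primary screen activator hit with a dose response curve and TRPC4 channel activation at any tested dose; inactive = no activation, no dose response, or not a primary hit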)
# [8] = target: Short transient receptor potential channel 4 (Mus musculus) (UniProt Q9QUQ5); assay: mouse TRPC4 channel inhibitors, dose response, cell-based, HEK293 TRPC4/mu-opioid, Fluo-4 calcium (AID 434942;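 active = primary screen inhibitor hit that blocks the TRPC4 channel at some tested dose, yielding a dose curve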)
# [9] = target: Short transient receptor potential channel 6 (Mus musculus) (UniProt Q61143); assay: inhibition of mouse TRPC6 channel, confirmation, selectivity assay for TRPC4 inhibitor project, cell-based, HEK293, membrane potential dye, duplicate (AID 434948;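 active = active in primary screen and both duplicates, each dropping signal beyond three positive-control SD with fluorescence still positive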); conditions: HEK293 TRPC6, membrane potential dye fluorescence, at 10 µM, stimulated with maximal-effect acetylcholine; hits give high values
# Chain of Short transient receptor potential channel 6 (Mus musculus) (Q61143 whole entry, looked up): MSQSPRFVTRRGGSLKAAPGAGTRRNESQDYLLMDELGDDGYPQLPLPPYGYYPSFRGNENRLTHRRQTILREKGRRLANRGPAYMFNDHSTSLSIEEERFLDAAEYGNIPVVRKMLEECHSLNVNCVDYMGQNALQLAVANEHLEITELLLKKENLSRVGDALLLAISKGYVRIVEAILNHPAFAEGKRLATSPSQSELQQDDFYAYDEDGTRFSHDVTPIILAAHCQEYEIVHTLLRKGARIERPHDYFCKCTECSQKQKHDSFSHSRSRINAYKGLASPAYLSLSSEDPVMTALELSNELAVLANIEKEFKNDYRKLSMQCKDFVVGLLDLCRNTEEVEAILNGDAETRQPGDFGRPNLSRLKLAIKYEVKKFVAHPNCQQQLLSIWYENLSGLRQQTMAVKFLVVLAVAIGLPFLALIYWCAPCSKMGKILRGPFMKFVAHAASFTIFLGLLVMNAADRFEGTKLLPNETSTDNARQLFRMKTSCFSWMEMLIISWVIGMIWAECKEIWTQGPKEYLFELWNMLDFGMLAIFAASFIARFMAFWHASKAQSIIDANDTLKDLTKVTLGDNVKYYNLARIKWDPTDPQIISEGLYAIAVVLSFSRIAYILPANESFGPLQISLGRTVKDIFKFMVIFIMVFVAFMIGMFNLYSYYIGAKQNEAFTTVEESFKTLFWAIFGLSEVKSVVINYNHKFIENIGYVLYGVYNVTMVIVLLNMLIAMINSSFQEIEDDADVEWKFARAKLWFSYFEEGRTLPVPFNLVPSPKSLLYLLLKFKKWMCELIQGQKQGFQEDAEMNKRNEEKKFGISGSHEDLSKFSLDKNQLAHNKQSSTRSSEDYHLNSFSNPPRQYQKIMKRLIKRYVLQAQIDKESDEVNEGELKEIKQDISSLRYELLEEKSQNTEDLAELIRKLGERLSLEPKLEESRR
# [10] = target: Short transient receptor potential channel 6 (Mus musculus) (UniProt Q61143); assay: activation of mouse TRPC6 channel, confirmation, selectivity assay for TRPC4 activator project, cell-based, HEK293, membrane potential dye, duplicate (AID 434950;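 active = membrane potential signal rise above negative control mean plus 3 SD in both duplicates, also active in the earlier TRPC4 screen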); conditions: HEK293 TRPC6, membrane potential fluorescence, at 10 µM; hits give high values
# [11] = target: Short transient receptor potential channel 6 (Mus musculus) (UniProt Q61143); assay: TRPC6 potentiation by TRPC4 potentiator hits, confirmation, selectivity assay for TRPC4 potentiator project, HEK293 cells, membrane potential dye, duplicate (AID 434952;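 active = compound raising the membrane signal above positive-control mean plus 3 SD in both repeats, and a primary screen hit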); conditions: HEK293 TRPC6, membrane potential dye fluorescence, at 10 µM, maximal acetylcholine added after compound; hits give high values
# [12] = target: Short transient receptor potential channel 4 (Mus musculus) (UniProt Q9QUQ5); assay: calcium flux activators in TRPC4/5HT1a cells, counter-screen for TRPC4 activator project, cell-based, second counter screen, HEK293 TRPC4/5HT1a, Fluo-4 (AID 434977;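 active = calcium signal rise above buffer-control mean plus 5 SD in both duplicates, and also a hit in the primary screen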); conditions: Fluo-4 calcium flux, at 10 µM; hits give high values
# [13] = calcium flux inhibitors in TRPC4/5HT1a cells, confirmation, counter-screen for TRPC4 inhibitor project, cell-based, second counter screen, HEK293 TRPC4/5HT1a, Fluo-4 (AID 434978;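 active = primary screen active whose calcium signal fell more than 3 SD beyond the full-serotonin control mean in both duplicate plates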;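 for outcome: serotonin given first at submaximal then at maximal dose after compound preincubation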); conditions: Fluo-4 calcium flux, at 10 µM, serotonin added to trigger calcium flux; hits give high values
# [14] = system: TRPC4 (mouse), co-expressed with 5HT1a in HEK293; assay: calcium flux potentiators in TRPC4/5HT1a cells, confirmation, counter-screen for TRPC4 potentiator project, cell-based, second counter screen, HEK293 TRPC4/5HT1a, Fluo-4 (AID 434979;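 active = signal rise over 3 SD above mean of control wells given weak agonist, in both repeats and first screen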); conditions: Fluo-4 calcium flux, at 10 µM, serotonin added at its EC20 dose; hits give high values
# [15] = calcium flux activation in mu-opioid HEK293 cells, confirmation, counter-screen for TRPC4 activator project, cell-based, HEK293 mu-opioid receptor line (AID 449723;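 active = hit in primary screen, with calcium signal over 5 SD above buffer well mean in both duplicates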;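 note: counter screen cells carry the mu-opioid receptor alone and lack TRPC4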); conditions: Fluo-4 calcium fluorescence, at 10 µM; hits give high values
# [16] = calcium flux enhancement in mu-opioid HEK293 cells, confirmation, counter-screen for TRPC4 allosteric potentiator project, cell-based, HEK293 mu-opioid receptor line (AID 449724;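 active = calcium signal rise more than 3 SD above the low-dose agonist control mean, in both duplicate plates and the primary screen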); conditions: Fluo-4 calcium flux, at 10 µM, compound added before EC20 DAMGO stimulus; hits give high values
# [17] = target: Short transient receptor potential channel 4 (Mus musculus) (UniProt Q9QUQ5); assay: TRPC4 positive allosteric modulators, dose response, cell-based, HEK293 TRPC4/mu-opioid, Fluo-4 calcium, EC20 DAMGO (AID 434941;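 active = earlier screen potentiator hit that boosts the TRPC4 ion channel at some dose, with a dose response; inactive = no potentiation, no dose response, or not a prior hit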;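 note: calcium entry triggered by an EC20 dose of DAMGO at the co-expressed mu-opioid receptor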)
# [18] = thallium flux activation in parental CHO cells, counter-screen for KCNQ1 potentiator project (AID 493006;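 active = duplicate-averaged activation above buffer control mean plus 5 SD of those controls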;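 for activation: fluorescence ratio of max minus min over baseline after K+ and Tl+ depolarization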); conditions: parental CHO-K1 cells, FluxOR thallium flux, at 10 µM; hits give high values
# [19] = target: Potassium voltage-gated channel subfamily KQT member 1 (Homo sapiens) (UniProt P51787); assay: KCNQ1 potassium channel potentiators, confirmation, FluxOR thallium flux, CHO cells, duplicates (AID 493007;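 active = potentiation averaged over duplicate wells exceeding buffer-only control mean by more than 3 SD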;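 for outcome: cells depolarized by a potassium plus thallium sulfate stimulus after compound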;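 for potentiation: 0% = buffer-only wells and 100% = R-L3 activator control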); conditions: KCNQ1 cell line, FluxOR thallium flux fluorescence, at 10 µM; hits give high values, % of reference activator effect, buffer zero
# Chain of Potassium voltage-gated channel subfamily KQT member 1 (Homo sapiens) (P51787 whole entry, looked up): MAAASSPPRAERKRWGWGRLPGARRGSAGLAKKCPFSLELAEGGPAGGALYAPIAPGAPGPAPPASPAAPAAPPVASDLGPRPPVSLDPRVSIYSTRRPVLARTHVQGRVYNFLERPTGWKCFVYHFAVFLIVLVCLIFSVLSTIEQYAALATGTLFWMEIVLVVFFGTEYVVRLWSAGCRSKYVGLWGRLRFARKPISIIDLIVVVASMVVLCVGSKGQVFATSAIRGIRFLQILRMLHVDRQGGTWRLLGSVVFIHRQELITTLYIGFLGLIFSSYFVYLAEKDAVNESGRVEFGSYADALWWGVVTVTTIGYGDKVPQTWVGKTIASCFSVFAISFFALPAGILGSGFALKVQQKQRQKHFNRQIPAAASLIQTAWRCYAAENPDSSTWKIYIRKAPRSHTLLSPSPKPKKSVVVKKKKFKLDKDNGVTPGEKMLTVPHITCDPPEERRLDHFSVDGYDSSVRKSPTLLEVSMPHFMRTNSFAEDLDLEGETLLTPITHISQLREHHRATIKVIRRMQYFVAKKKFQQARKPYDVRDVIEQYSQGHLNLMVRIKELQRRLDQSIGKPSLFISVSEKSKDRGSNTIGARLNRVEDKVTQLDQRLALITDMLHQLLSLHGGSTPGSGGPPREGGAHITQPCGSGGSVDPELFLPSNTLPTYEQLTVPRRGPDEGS
# [20] = target: Potassium voltage-gated channel subfamily KQT member 2 (Rattus norvegicus) (UniProt O88943); assay: rat KCNQ2 channel potentiation, selectivity assay for KCNQ1 potentiator project, KCNQ2-CHO-K1 cells (AID 493009;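 active = mean duplicate potentiation above the buffer control mean plus 5 SD of buffer wells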;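 note: assay conditions were tuned for KCNQ1 rather than KCNQ2 modulators; signal is max minus min fluorescence divided by baseline after thallium stimulus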); conditions: FluxOR thallium flux fluorescence, at 10 µM; hits give high values, scaled: buffer 0, activator control 100
# Chain of Potassium voltage-gated channel subfamily KQT member 2 (Rattus norvegicus) (O88943 whole entry, looked up): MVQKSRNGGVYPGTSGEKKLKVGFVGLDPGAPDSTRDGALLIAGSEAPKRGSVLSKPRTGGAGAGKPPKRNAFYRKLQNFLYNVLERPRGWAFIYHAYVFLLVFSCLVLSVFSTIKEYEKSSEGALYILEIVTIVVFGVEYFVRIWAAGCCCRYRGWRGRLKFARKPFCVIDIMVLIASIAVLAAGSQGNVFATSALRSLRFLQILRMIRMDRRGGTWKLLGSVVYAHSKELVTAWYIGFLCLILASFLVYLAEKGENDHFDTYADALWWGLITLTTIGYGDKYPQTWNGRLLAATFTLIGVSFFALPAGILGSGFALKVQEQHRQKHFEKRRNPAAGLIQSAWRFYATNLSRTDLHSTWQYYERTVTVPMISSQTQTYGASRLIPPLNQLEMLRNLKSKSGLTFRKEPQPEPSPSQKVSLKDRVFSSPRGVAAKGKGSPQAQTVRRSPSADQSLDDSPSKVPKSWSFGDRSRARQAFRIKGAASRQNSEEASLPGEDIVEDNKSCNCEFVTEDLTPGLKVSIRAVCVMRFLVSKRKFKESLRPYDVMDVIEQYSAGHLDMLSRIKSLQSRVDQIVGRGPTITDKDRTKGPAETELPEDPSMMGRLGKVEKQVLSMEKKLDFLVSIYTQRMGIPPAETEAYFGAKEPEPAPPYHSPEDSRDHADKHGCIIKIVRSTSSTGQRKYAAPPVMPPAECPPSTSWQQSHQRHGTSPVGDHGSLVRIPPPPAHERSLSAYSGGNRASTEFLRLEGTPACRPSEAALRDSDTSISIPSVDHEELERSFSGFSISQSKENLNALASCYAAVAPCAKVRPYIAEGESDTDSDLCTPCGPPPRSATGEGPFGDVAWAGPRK
smiles,measurement,setting,value
CN(C)CCNc1ccc(Cl)cc1[N+](=O)[O-],outcome,[1],inactive
same,outcome,[2],inactive
same,outcome,[3],inactive
same,outcome,[4],inactive
same,outcome,[5],inactive
same,outcome,[6],inactive
same,outcome,[7],inactive
same,outcome,[8],inactive
same,outcome,[9],inactive
same,outcome,[10],inactive
same,outcome,[11],inactive
same,outcome,[12],inactive
same,outcome,[13],inactive
same,potentiation,[14],8.91% (active)
same,outcome,[15],inactive
same,outcome,[16],inactive
O=C(O)c1ccc(Cl)cc1Nc1nc2cc(Cl)ccc2o1,outcome,[1],inactive
same,outcome,[2],inactive
same,outcome,[3],inactive
same,outcome,[4],inactive
same,inhibition,[5],98% (active)
same,outcome,[6],inactive
same,outcome,[7],inactive
same,outcome,[17],inactive
same,outcome,[9],inactive
same,outcome,[10],inactive
same,outcome,[11],inactive
same,outcome,[12],inactive
same,inhibition,[13],9.42% (active)
same,outcome,[14],inactive
same,outcome,[15],inactive
same,outcome,[16],inactive
same,outcome,[18],inactive
same,potentiation,[19],24.5% (active)
same,outcome,[20],inactive
O=C(NCc1ccccc1)C1=C[C@H](c2ccc(Br)cc2)C[C@H](OCc2ccc(CO)cc2)O1,outcome,[1],inactive
same,outcome,[2],inactive
same,outcome,[3],inactive
same,potentiation,[4],35% (active)
same,outcome,[5],inactive
same,outcome,[6],inactive
same,outcome,[7],inactive
same,outcome,[8],inactive
same,outcome,[9],inactive
same,outcome,[10],inactive
same,outcome,[11],inactive
same,outcome,[12],inactive
same,outcome,[13],inactive
same,potentiation,[14],97.6% (active)
same,outcome,[15],inactive
same,outcome,[16],inactive
Oc1c(Br)cc(Br)cc1C=Nc1ccc2[nH]ncc2c1,outcome,[1],inactive
same,outcome,[2],inactive
same,outcome,[3],inactive
same,outcome,[4],inactive
same,inhibition,[5],68% (active)
same,outcome,[6],inactive
same,outcome,[7],inactive
same,outcome,[17],inactive
same,outcome,[9],inactive
same,outcome,[10],inactive
same,outcome,[11],inactive
same,outcome,[12],inactive
same,inhibition,[13],30.1% (active)
same,outcome,[14],inactive
same,outcome,[15],inactive
same,outcome,[16],inactive
same,activation,[18],184% (active)
same,potentiation,[19],41.5% (active)
same,outcome,[20],inactive
CCCCN(C)CCNC(=O)c1cc2c(-c3cccc(OC)c3)nn(C)c2s1,outcome,[1],inactive
same,outcome,[2],inactive
same,outcome,[3],inactive
same,outcome,[4],inactive
same,outcome,[5],inactive
same,outcome,[6],inactive
same,outcome,[7],inactive
same,outcome,[8],inactive
same,outcome,[9],inactive
same,outcome,[10],inactive
same,outcome,[11],inactive
same,outcome,[12],inactive
same,outcome,[13],inactive
same,potentiation,[14],39.5% (active)
same,outcome,[15],inactive
same,outcome,[16],inactive
CCOc1ccc(-n2c(SCC(=O)O)nc3sc4c(c3c2=O)CCCC4)cc1,outcome,[1],inactive
same,outcome,[2],inactive
same,outcome,[3],inactive
same,outcome,[4],inactive
same,outcome,[5],inactive
same,outcome,[6],inactive
same,outcome,[7],inactive
same,outcome,[8],inactive
same,outcome,[9],inactive
same,outcome,[10],inactive
same,outcome,[11],inactive
same,outcome,[12],inactive
same,outcome,[13],inactive
same,potentiation,[14],16.4% (active)
same,outcome,[15],inactive
same,outcome,[16],inactive
CCCc1nc2oc3c(NCCN(C)C)ncnc3c2c2c1CCCC2,outcome,[1],inactive
same,outcome,[2],inactive
same,outcome,[3],inactive
same,outcome,[4],inactive
same,inhibition,[5],86% (active)
same,inhibition,[6],37% (active)
same,outcome,[7],inactive
same,outcome,[17],inactive
same,outcome,[9],inactive
same,outcome,[10],inactive
same,outcome,[11],inactive
same,outcome,[12],inactive
same,inhibition,[13],13.5% (active)
same,outcome,[14],inactive
same,outcome,[15],inactive
same,outcome,[16],inactive
same,outcome,[18],inactive
same,outcome,[19],inactive
same,outcome,[20],inactive
COc1ccc(Cn2nnnc2C(c2cc3cc(C)ccc3[nH]c2=O)N2CCN(C)CC2)cc1 (stereo not given),outcome,[1],inactive
same,outcome,[2],inactive
same,outcome,[3],inactive
same,outcome,[4],inactive
same,inhibition,[5],83% (active)
same,outcome,[6],inactive
same,outcome,[7],inactive
same,outcome,[17],inactive
same,outcome,[9],inactive
same,outcome,[10],inactive
same,outcome,[11],inactive
same,outcome,[12],inactive
same,outcome,[13],inactive
same,outcome,[14],inactive
same,outcome,[15],inactive
same,outcome,[16],inactive
Cc1cc(-c2ccc(C)c(S(=O)(=O)N3CCN(C(=O)c4ccco4)CC3)c2)on1,outcome,[1],inactive
same,outcome,[2],inactive
same,outcome,[3],inactive
same,potentiation,[4],46% (active)
same,outcome,[5],inactive
same,outcome,[6],inactive
same,outcome,[7],inactive
same,outcome,[8],inactive
same,outcome,[9],inactive
same,outcome,[10],inactive
same,outcome,[11],inactive
same,outcome,[12],inactive
same,outcome,[13],inactive
same,potentiation,[14],54.2% (active)
same,outcome,[15],inactive
same,outcome,[16],inactive
CNc1nc(N2CCc3ccccc32)ncc1F,outcome,[1],inactive
same,outcome,[2],inactive
same,potentiation,[3],27% (active)
same,potentiation,[4],75% (active)
same,outcome,[5],inactive
same,outcome,[6],inactive
same,outcome,[7],inactive
same,outcome,[8],inactive
same,outcome,[9],inactive
same,outcome,[10],inactive
same,outcome,[11],inactive
same,outcome,[12],inactive
same,outcome,[13],inactive
same,potentiation,[14],103% (active)
same,outcome,[15],inactive
same,outcome,[16],inactive
COc1ccc(N/C(C)=C2/C(=O)C(=O)N(CCO)C2c2ccc([N+](=O)[O-])cc2)cc1 (stereo not given),outcome,[1],inactive
same,outcome,[2],inactive
same,potentiation,[3],189% (active)
same,potentiation,[4],150% (active)
same,outcome,[5],inactive
same,outcome,[6],inactive
same,outcome,[7],inactive
same,outcome,[8],inactive
same,outcome,[9],inactive
same,outcome,[10],inactive
same,outcome,[11],inactive
same,outcome,[12],inactive
same,outcome,[13],inactive
same,potentiation,[14],129% (active)
same,outcome,[15],inactive
same,outcome,[16],inactive
O=Cc1cc(N=Nc2ccccc2Cl)ccc1O,outcome,[1],inactive
same,outcome,[2],inactive
same,outcome,[3],inactive
same,outcome,[4],inactive
same,inhibition,[5],91% (active)
same,outcome,[6],inactive
same,outcome,[7],inactive
same,outcome,[17],inactive
same,outcome,[9],inactive
same,outcome,[10],inactive
same,outcome,[11],inactive
same,outcome,[12],inactive
same,inhibition,[13],30.2% (active)
same,outcome,[14],inactive
same,outcome,[15],inactive
same,outcome,[16],inactive
same,activation,[18],237% (active)
same,potentiation,[19],81% (active)
same,potentiation,[20],248% (active)
O=C1C(Cl)=C(Nc2cccc(O)c2)C(=O)N1Cc1ccccc1,outcome,[1],inactive
same,outcome,[2],inactive
same,outcome,[3],inactive
same,potentiation,[4],38% (active)
same,outcome,[5],inactive
same,outcome,[6],inactive
same,outcome,[7],inactive
same,outcome,[8],inactive
same,outcome,[9],inactive
same,outcome,[10],inactive
same,outcome,[11],inactive
same,outcome,[12],inactive
same,outcome,[13],inactive
same,potentiation,[14],20.8% (active)
same,outcome,[15],inactive
same,outcome,[16],inactive
